The source of these data is PubChem BioAssay (NCATS).

Results filed as inconclusive are left out. Calls of active or inactive are those of the source. Calls come from the whole dose curve; as a rule, active = well fitted cell-killing curve with a large enough effect; inconclusive = small, poorly fitted or top-dose-only effect, or effect the other way; inactive = no such curve, though single readings can be large or run the other way.
Note: nearly all actives have a fitted effect of over 35% in size.
Potency is the fitted concentration of half-maximal effect.

One assay is described as follows: Quantitative highthroughput screen to assess conditional lethalithy of SEM cells grown in RPMI1640 with unreated serum (RPMI+s) (AID 1963883). The following applies: SEM B-ALL cells, CellTiter-Glo viability, 48 h; series mostly up to 45.8 µM. In outline:
(§1)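 Each medium arm—HPLM with 10% dialyzed FBS, or RPMI1640 with 5 mM glucose and 10% untreated or dialyzed FBS—was screened against an 11-point, 3-fold compound titration for 48 h at 37 °C, with CellTiter-Glo luminescence as endpoint.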
(ATP-based viability assays read luminescence as a measure of living cells.)
On to `CN1CCN(c2ccc(C(=O)Nc3n[nH]c4ccc(Cc5cc(F)cc(F)c5)cc34)c(NC3CCOCC3)c2)CC1`, for which the Potency was 5.24 µM (active).

As to `CN1C2CCC1CC(OC(=O)C(CO)c1ccccc1)C2` (stereo not given), the Potency entry is “inactive”.

Turning to `Clc1ccc2c(c1)C(N1CCNCC1)=Nc1ccccc1O2`, the Potency result was “inactive”.

Take `CO[C@@H]1C(N(C)C(=O)c2ccccc2)C[C@H]2O[C@]1(C)n1c3ccccc3c3c4c(c5c6ccccc6n2c5c31)C(=O)NC4=O` (stereo not given in full): the Potency is 1.87 µM (active).

With `CC(C)(C)c1cc(C(C)(C)C)c(NC(=O)c2c[nH]c3ccccc3c2=O)cc1O`, the Potency result is “inactive”.

Consider `Cc1ccc(C(=O)Nc2cccc(C(F)(F)F)c2)cc1-c1ccc2nc(NCCN3CCOCC3)ncc2c1`, for which the Potency was 4.18 µM (active).

On to `COc1ccc(-c2oc3c(CC=C(C)C)c(O)cc(O)c3c(=O)c2O)cc1`, for which the Potency entry is “inactive”.

Consider `COCCCOc1cc(C[C@@H](C[C@H](N)[C@@H](O)C[C@H](C(=O)NCC(C)(C)C(N)=O)C(C)C)C(C)C)ccc1OC`, for which the Potency entry was “inactive”.

Regarding `C=CC(=O)Nc1ccc2ncnc(Nc3ccc(OCc4cccc(F)c4)c(Cl)c3)c2c1`, the Potency is 7.43 µM (active).

As to `CCCc1cc(C(N)=S)ccn1`, the Potency entry was “inactive”.

For the compound `CC(=O)Nc1ccc([C@H](C)C(=O)Nc2ncc(C(C)C)s2)cc1`, the Potency is 7.43 µM (active).

As for `Nc1nc(Nc2ccc(S(N)(=O)=O)cc2)nn1C(=O)c1c(F)cccc1F`, the Potency is 10.5 µM (active).

Take `CC(C)C[C@H](NC(=O)CNC(=O)c1cc(Cl)ccc1Cl)B1OC(=O)CC(CC(=O)O)(C(=O)O)O1` (stereo not given in full): the Potency is 0.0935 µM (active).

As to `CNC(=O)c1ccc2c(C(=Nc3cccc(CN(C)C)c3)c3ccccc3)c(O)[nH]c2c1`, the Potency was 0.935 µM (active).

Take `C[C@H]1COC2=C1C(=O)C(=O)c1c2ccc2c1CCCC2(C)C`: the Potency is 2.35 µM (active).

In the case of `O=C(c1ccc(F)cc1)N1CCC[C@H](c2nc(-c3ccc(F)cc3)no2)C1`, the Potency entry is “inactive”.

In the case of `CC(=O)NC(C)c1ccc(Oc2ccc(OC(C)C)cc2)cc1` (stereo not given), the Potency result was “inactive”.

As for `COc1c2occc2cc2ccc(=O)oc12`, the Potency result is “inactive”.

Take `COc1ccc(-n2nc(C(N)=O)c3c2C(=O)N(c2ccc(N4CCCCC4=O)cc2)CC3)cc1`: the Potency entry was “inactive”.

Turning to `O=C(O)CCCCCC(=O)NN=C1CCCC1`, the Potency result was “inactive”.

For `O=C(O)CCNC(=O)c1ccc(N=Nc2ccc(O)c(C(=O)O)c2)cc1`, the Potency entry was “inactive”.

With `N#Cc1ccnc(Nc2cc(C3CCN(C4COC4)CC3)cc(N3CCC(F)(F)C3)n2)c1`, the Potency was 13.2 µM (active).

Take `Cc1cc([C@@H](C)Nc2ccccc2C(=O)O)c2nc(N3CCOCC3)cc(=O)n2c1`: the Potency was 10.8 µM (active).

On to `CCN1CCN(c2ccc(Nc3cc(N(C)C(=O)Nc4c(Cl)c(OC)cc(OC)c4Cl)ncn3)cc2)CC1`, for which the Potency was 2.09 µM (active).

Consider `Cc1nc(Nc2n[nH]c3c2CN(C(=O)N[C@H](CN(C)C)c2ccccc2)C3(C)C)c2sccc2n1`, for which the Potency was 0.332 µM (active).

For `CC(=O)CC(c1ccccc1)c1c(O)c2ccccc2oc1=O` (stereo not given), the Potency result was “inactive”.

Regarding `CCc1ccc(C(=O)Nc2cc(CN3CCN(C)CC3)cc(C(F)(F)F)c2)cc1C#Cc1cnc2ccnn2c1`, the Potency result is “inactive”.

Consider `CON(C)C(=O)N1N=C(c2cc(F)ccc2F)S[C@@]1(CCCN)c1ccccc1`, for which the Potency was 0.0117 µM (active).

Turning to `N#CC1(c2ccc(NC(=O)c3cccnc3NCc3ccncc3)cc2)CCCC1`, the Potency result is “inactive”.

A short description of another assay: Quantitative highthroughput screen to assess conditional lethalithy of SEM cells grown in RPMI1640 with dialyzed fetal bovine serum (RPMI+ds) (AID 1963884). The note with it: SEM B-ALL cells, RPMI+dialyzed FBS, CellTiter-Glo viability, 48 h; series mostly up to 45.8 µM. In outline: as §1
As to `CN1CCN(c2ccc(C(=O)Nc3n[nH]c4ccc(Cc5cc(F)cc(F)c5)cc34)c(NC3CCOCC3)c2)CC1`, the Potency is 3.71 µM (active).

As for `CN1C2CCC1CC(OC(=O)C(CO)c1ccccc1)C2` (stereo not given), the Potency entry was “inactive”.

As to `CCCCS(=N)(=O)CCC(N)C(=O)O` (stereo not given), the Potency result is “inactive”.

In the case of `Fc1ccc(CNc2ncnc3ccc(F)cc23)cc1`, the Potency entry was “inactive”.

For `O=C1NC(=O)C(c2cnc3ccccn23)=C1c1cn2c3c(cccc13)CN(C(=O)N1CCOCC1)CC2`, the Potency is 0.0074 µM (active).

As to `CO[C@@H]1C(N(C)C(=O)c2ccccc2)C[C@H]2O[C@]1(C)n1c3ccccc3c3c4c(c5c6ccccc6n2c5c31)C(=O)NC4=O` (stereo not given in full), the Potency was 3.72 µM (active).

Regarding `CC(C)(C)c1cc(C(C)(C)C)c(NC(=O)c2c[nH]c3ccccc3c2=O)cc1O`, the Potency entry is “inactive”.

Regarding `Cc1ccc(C(=O)Nc2cccc(C(F)(F)F)c2)cc1-c1ccc2nc(NCCN3CCOCC3)ncc2c1`, the Potency is 4.18 µM (active).

In the case of `COc1ccc(-c2oc3c(CC=C(C)C)c(O)cc(O)c3c(=O)c2O)cc1`, the Potency entry is “inactive”.

In the case of `Cc1ccc(F)c(NC(=O)Nc2ccc(-c3cccc4[nH]nc(N)c34)cc2)c1`, the Potency is 5.9 µM (active).

As to `COCCCOc1cc(C[C@@H](C[C@H](N)[C@@H](O)C[C@H](C(=O)NCC(C)(C)C(N)=O)C(C)C)C(C)C)ccc1OC`, the Potency result was “inactive”.

Consider `C=CC(=O)Nc1ccc2ncnc(Nc3ccc(OCc4cccc(F)c4)c(Cl)c3)c2c1`, for which the Potency is 8.33 µM (active).

With `CCCc1cc(C(N)=S)ccn1`, the Potency result was “inactive”.

As to `CC(=O)Nc1ccc([C@H](C)C(=O)Nc2ncc(C(C)C)s2)cc1`, the Potency was 7.43 µM (active).

Regarding `Nc1nc(Nc2ccc(S(N)(=O)=O)cc2)nn1C(=O)c1c(F)cccc1F`, the Potency is 9.35 µM (active).

Turning to `CC(C)C[C@H](NC(=O)CNC(=O)c1cc(Cl)ccc1Cl)B1OC(=O)CC(CC(=O)O)(C(=O)O)O1` (stereo not given in full), the Potency is 0.118 µM (active).

As for `CNC(=O)c1ccc2c(C(=Nc3cccc(CN(C)C)c3)c3ccccc3)c(O)[nH]c2c1`, the Potency is 1.32 µM (active).

As to `C[C@H]1COC2=C1C(=O)C(=O)c1c2ccc2c1CCCC2(C)C`, the Potency is 13.2 µM (active).

Turning to `O=C(c1ccc(F)cc1)N1CCC[C@H](c2nc(-c3ccc(F)cc3)no2)C1`, the Potency entry was “inactive”.

Consider `CC(=O)NC(C)c1ccc(Oc2ccc(OC(C)C)cc2)cc1` (stereo not given), for which the Potency result is “inactive”.

Take `COc1c2occc2cc2ccc(=O)oc12`: the Potency entry was “inactive”.

With `COc1ccc(-n2nc(C(N)=O)c3c2C(=O)N(c2ccc(N4CCCCC4=O)cc2)CC3)cc1`, the Potency entry was “inactive”.

For the compound `O=C(O)CCCCCC(=O)NN=C1CCCC1`, the Potency entry was “inactive”.

With `Cc1cc2c(F)c(Oc3ncnn4cc(OC[C@@H](C)O)c(C)c34)ccc2[nH]1`, the Potency was 9.35 µM (active).

As to `O=C(O)CCNC(=O)c1ccc(N=Nc2ccc(O)c(C(=O)O)c2)cc1`, the Potency result was “inactive”.

With `CNC(=O)[C@H](Cc1ccccc1)NC(=O)[C@H](CC(C)C)[C@H](CSc1cccs1)C(=O)NO`, the Potency was 14.8 µM (active).

Take `N#Cc1ccnc(Nc2cc(C3CCN(C4COC4)CC3)cc(N3CCC(F)(F)C3)n2)c1`: the Potency was 9.33 µM (active).

Consider `Cc1cc([C@@H](C)Nc2ccccc2C(=O)O)c2nc(N3CCOCC3)cc(=O)n2c1`, for which the Potency is 9.59 µM (active).

With `Cc1nc(Nc2n[nH]c3c2CN(C(=O)N[C@H](CN(C)C)c2ccccc2)C3(C)C)c2sccc2n1`, the Potency was 1.18 µM (active).

On to `CC(=O)CC(c1ccccc1)c1c(O)c2ccccc2oc1=O` (stereo not given), for which the Potency entry was “inactive”.

`N#CC1(c2ccc(NC(=O)c3cccnc3NCc3ccncc3)cc2)CCCC1`: the Potency is 1.66 µM (active).
